About 83,000 compounds went through this panel and 20% of them were active in at least one assay; those are over-represented in the sample as a whole.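 Single-concentration screen, 48 h exposure, 96-well plates. Endpoint: percent growth. Below 10 = active.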 Unmarked numbers belong to inactive results. Activity calls are given as the source filed them.

These results are taken from PubChem BioAssay (NCI).

Test systems include HCT-15 colon; HT29 colon; SNB-75 CNS; SNB-19 CNS; U251 CNS; PC-3 prostate; SK-MEL-5 melanoma; UACC-62 melanoma; LOX IMVI melanoma; SK-MEL-28 melanoma; SK-MEL-2 melanoma; EKVX NSCLC; SN12C renal; UO-31 renal; TK-10 renal; ACHN renal; CAKI-1 renal; A498 renal; CCRF-CEM leukemia; MOLT-4 leukemia.
What all share (assay): NCI-60 one-dose screen, 48 h (100 = growth as untreated, 0 = no growth, -100 = all killed)
Holding throughout (conditions): 10 µM unless noted

Regarding `COc1cc2nc(Cl)nc(Nc3cccc(C4=Nc5c(N)nc(N)nc5NC(c5ccc(F)cc5)C4)c3)c2cc1OC` (stereo not drawn), the growth is 0.163% (active) in the assay on HCT-15 colon; 9.87% (active) in the assay with HT29 colon; 85.9% in the assay on SNB-75 CNS; 31.7% in the assay on SNB-19 CNS; -22% (active) in the assay on U251 CNS; 59.9% in the assay on PC-3 prostate. The growth in the assay on SK-MEL-5 melanoma is 67.1%; with UACC-62 melanoma it was 93%; in the assay on LOX IMVI melanoma, -53.6% (active); with SK-MEL-28 melanoma, 94.6%; in the assay on SK-MEL-2 melanoma it was 86%; in the assay with EKVX NSCLC, 89.6%. Besides, the growth is 81.9% in the assay on SN12C renal; 91.8% with UO-31 renal; 112% in the assay with TK-10 renal; 97.3% with ACHN renal; 88.8% with CAKI-1 renal; 77.9% with A498 renal. Moreover, in the assay on CCRF-CEM leukemia, the growth was 5.4% (active).

For `CC1=N[C@@H]2CN(C(=O)OC(C)(C)C)C[C@@H]2n2c1cc1ccccc1c2=O`, the growth was 104% with HCT-15 colon; 106% with HT29 colon; 91.7% in the assay with SNB-75 CNS; 105% in the assay on SNB-19 CNS; 106% in the assay on U251 CNS; 92% in the assay with PC-3 prostate. Besides, the growth is 99.1% in the assay on SK-MEL-5 melanoma; 97.9% in the assay on UACC-62 melanoma; 98.2% in the assay with LOX IMVI melanoma; 115% in the assay on SK-MEL-28 melanoma; 102% in the assay with SK-MEL-2 melanoma; 103% with EKVX NSCLC. In addition, the growth in the assay with SN12C renal was 97.1%; in the assay with UO-31 renal, 74.9%; with TK-10 renal, 123%; in the assay on ACHN renal it was 92.6%; with CAKI-1 renal it was 80.2%; with A498 renal, 114%. For the same compound, the growth with CCRF-CEM leukemia is 105%; in the assay with MOLT-4 leukemia, 106%.

With `COc1cc(-c2nc(-c3ccccc3)[nH]c2-c2ccnc(NCCCNS(=O)(=O)c3cccc(F)c3)n2)ccc1Cl`, the growth in the assay with HCT-15 colon is 25.7%; in the assay with HT29 colon, 23.1%; in the assay on SNB-75 CNS it was 77.4%; with SNB-19 CNS, 66.3%; in the assay on U251 CNS it was 44.5%; in the assay with PC-3 prostate, 25.2%. For the same compound, the growth was 34.2% in the assay with SK-MEL-5 melanoma; 44.1% in the assay on UACC-62 melanoma; 35.5% with LOX IMVI melanoma; 55% with SK-MEL-28 melanoma; 43.5% with SK-MEL-2 melanoma; 54.3% in the assay with EKVX NSCLC. Also, the growth in the assay on SN12C renal is 57.7%; in the assay with UO-31 renal, 35.9%; in the assay with TK-10 renal, 72.3%; in the assay with ACHN renal, 32.8%; with CAKI-1 renal, 42.9%; in the assay on A498 renal, 70.4%. For the same compound, the figures for the growth with CCRF-CEM leukemia and in the assay with MOLT-4 leukemia were 24.6% and 19.6%, respectively.

Turning to `CCCCCc1ccc(S(=O)(=O)Nc2cc(-c3csc(NC(=O)CN4CCN(C)CC4)n3)ccc2OC)cc1`, the growth in the assay with HCT-15 colon was -58.9% (active); with HT29 colon it was -31.1% (active); in the assay on SNB-75 CNS it was 91.2%; in the assay with SNB-19 CNS, 6.64% (active); in the assay with U251 CNS, -18.2% (active); in the assay with PC-3 prostate, 23.2%. For the same compound, the growth was -93.5% (active) in the assay with SK-MEL-5 melanoma; -58.5% (active) in the assay with UACC-62 melanoma; -94% (active) with LOX IMVI melanoma; -69.4% (active) in the assay on SK-MEL-28 melanoma; 73.6% with SK-MEL-2 melanoma; 63.4% in the assay with EKVX NSCLC. The growth in the assay with SN12C renal was 11.8%; in the assay on UO-31 renal, -92.7% (active); in the assay with TK-10 renal, 103%; in the assay with ACHN renal it was 3.55% (active); in the assay with CAKI-1 renal, -15.5% (active); with A498 renal, 75.2%. Besides, the growth with CCRF-CEM leukemia was 2.18% (active).

On to `COc1ccc(N2CCN(C3=C(Cl)C(=O)C(C)=C(C)C3=O)CC2)cc1`, for which the growth in the assay with HCT-15 colon is 110%; with HT29 colon it was 120%; with SNB-75 CNS, 107%; with SNB-19 CNS, 99.1%; in the assay with U251 CNS, 100%; in the assay with PC-3 prostate, 92.3%. The growth with SK-MEL-5 melanoma is 97.6%; in the assay with UACC-62 melanoma, 88.5%; with LOX IMVI melanoma, 91.4%; with SK-MEL-28 melanoma, 118%; in the assay on SK-MEL-2 melanoma, 106%; with EKVX NSCLC, 116%. Moreover, the growth in the assay on SN12C renal was 99.3%; in the assay with UO-31 renal it was 91.4%; in the assay with TK-10 renal, 123%; in the assay on ACHN renal, 104%; in the assay on CAKI-1 renal, 91.9%; in the assay on A498 renal, 108%. Further, the growth in the assay on CCRF-CEM leukemia was 26.1%.

`COc1ccccc1-n1cc(C#N)c(N)c1C(=O)c1ccc(Br)cc1`: the growth is 35.1% in the assay on HCT-15 colon; 44.6% in the assay with HT29 colon; 74.5% in the assay on SNB-75 CNS; 71.1% with SNB-19 CNS; 66.8% in the assay on U251 CNS; 63.4% in the assay with PC-3 prostate. The growth in the assay on SK-MEL-5 melanoma was 77.4%; in the assay with UACC-62 melanoma, 45.2%; with LOX IMVI melanoma it was 66.2%; in the assay on SK-MEL-28 melanoma, 69%; with SK-MEL-2 melanoma it was 70.4%; in the assay on EKVX NSCLC it was 85.4%. Also, the growth in the assay with SN12C renal is 82.7%; with UO-31 renal it was 73%; in the assay on TK-10 renal, 111%; in the assay on ACHN renal, 98.9%; in the assay with CAKI-1 renal it was 68.8%; with A498 renal, 60.6%. Besides, the growth with CCRF-CEM leukemia is 68.3%; in the assay with MOLT-4 leukemia, 61.4%.

For `COc1ccccc1C(=O)Nc1cccc2c1C(=O)C(=O)C=C2`, the growth with HCT-15 colon is 93.6%; in the assay with HT29 colon, 62.5%; in the assay with SNB-75 CNS it was 70%; with SNB-19 CNS it was 106%; in the assay on U251 CNS, 107%; in the assay on PC-3 prostate, 89.8%. For the same compound, the growth in the assay on SK-MEL-5 melanoma was 93.2%; with UACC-62 melanoma, 105%; in the assay with LOX IMVI melanoma, 63.1%; in the assay with SK-MEL-28 melanoma, 108%; in the assay on SK-MEL-2 melanoma it was 109%; with EKVX NSCLC it was 72.2%. Moreover, the growth with SN12C renal is 90.9%; in the assay on UO-31 renal it was 59.2%; with TK-10 renal, 116%; in the assay with ACHN renal, 101%; with CAKI-1 renal it was 76.4%; in the assay with A498 renal it was 38.4%.

As for `COc1cc(-c2nn(C(C)(C)C)cc2-c2ccnc(NCCCNS(=O)(=O)c3ccc(Cl)cc3)n2)ccc1Cl`, the growth was 51.5% with HCT-15 colon; 49.4% in the assay with HT29 colon; 41.7% in the assay on SNB-75 CNS; 87.1% in the assay on SNB-19 CNS; 77.3% in the assay on U251 CNS; 30.5% in the assay with PC-3 prostate. The growth with SK-MEL-5 melanoma was 77%; in the assay with UACC-62 melanoma, 61.7%; in the assay on LOX IMVI melanoma, 65.4%; with SK-MEL-28 melanoma, 84.2%; in the assay on SK-MEL-2 melanoma, 82.5%; in the assay on EKVX NSCLC, 31.3%. The growth in the assay on SN12C renal is 46%; in the assay with UO-31 renal, 32.7%; with TK-10 renal it was 66.1%; with ACHN renal, 64.1%; with CAKI-1 renal it was 17.7%; in the assay with A498 renal, 49.4%.
